# Source: paper PMC4336329 (PLoS ONE, 2015)
# Hit rate of the full screen: of about 310,000 compounds, about 14,000 (4.5%) showed an effect of 50% or more. The effect is printed as a negative number. This excerpt belongs to a sample that is enriched for strong results.
# Target: human ether-à-go-go-related gene (hERG) potassium channel (human, UniProt Q12809)
# Test: primary screen, population patch clamp on CHO cells stably expressing hERG; higher = less effect of the substance
# 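Further: peak tail current of the secondary pulse compared with the same well before compound.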
# Sequence of human ether-à-go-go-related gene (hERG) potassium channel (Q12809 whole entry, looked up): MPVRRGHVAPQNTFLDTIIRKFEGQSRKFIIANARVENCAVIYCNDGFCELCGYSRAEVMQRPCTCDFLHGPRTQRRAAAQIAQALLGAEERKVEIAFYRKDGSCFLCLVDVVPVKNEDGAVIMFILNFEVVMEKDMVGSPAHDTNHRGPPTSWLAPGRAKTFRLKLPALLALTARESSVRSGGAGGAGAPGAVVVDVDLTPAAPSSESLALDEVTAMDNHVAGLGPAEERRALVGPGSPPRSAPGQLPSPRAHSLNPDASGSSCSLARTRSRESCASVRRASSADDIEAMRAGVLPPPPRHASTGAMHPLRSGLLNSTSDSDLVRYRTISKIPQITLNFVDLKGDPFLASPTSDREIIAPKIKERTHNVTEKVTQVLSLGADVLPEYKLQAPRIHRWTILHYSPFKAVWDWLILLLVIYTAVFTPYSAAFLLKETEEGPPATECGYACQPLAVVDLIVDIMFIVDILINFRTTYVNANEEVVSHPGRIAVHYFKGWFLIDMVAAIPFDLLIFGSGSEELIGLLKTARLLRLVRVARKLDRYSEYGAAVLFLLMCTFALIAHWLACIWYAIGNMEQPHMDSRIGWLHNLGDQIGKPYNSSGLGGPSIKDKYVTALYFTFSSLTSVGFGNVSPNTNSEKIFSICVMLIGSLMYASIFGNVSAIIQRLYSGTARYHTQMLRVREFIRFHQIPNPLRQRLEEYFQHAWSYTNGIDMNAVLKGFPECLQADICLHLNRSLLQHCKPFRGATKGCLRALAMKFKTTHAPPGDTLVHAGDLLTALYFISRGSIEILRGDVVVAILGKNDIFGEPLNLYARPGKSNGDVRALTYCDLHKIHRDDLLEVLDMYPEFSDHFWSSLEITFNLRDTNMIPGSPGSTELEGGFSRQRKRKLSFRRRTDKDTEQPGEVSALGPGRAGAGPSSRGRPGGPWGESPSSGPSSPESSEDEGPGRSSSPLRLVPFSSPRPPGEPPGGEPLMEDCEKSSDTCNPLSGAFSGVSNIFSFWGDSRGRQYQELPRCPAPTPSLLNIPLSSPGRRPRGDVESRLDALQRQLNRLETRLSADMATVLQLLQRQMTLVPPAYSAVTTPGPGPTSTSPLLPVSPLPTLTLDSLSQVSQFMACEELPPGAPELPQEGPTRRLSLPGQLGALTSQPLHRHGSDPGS
row,Structure (SMILES),"hERG current change (%, negative = inhibition) at 10uM"
1,COc1ccc(N2CCC(CNC(=O)Nc3ccc(C)c(C)c3)C2)cc1 (stereo not shown),11.4%
2,COc1ccccc1NC(=O)CSc1ccc2nnc(-c3ccccn3)n2n1,0.136%
3,O=C(NCc1ccc(Cl)cc1)N1CCN(Cc2ccccc2)CC1,-29.9%
4,CC(c1ccccc1)N1CC(C(=O)N2CCN(c3ccccc3)CC2)CC1=O (stereo not shown),-27.2%
5,Cc1ccc(C(=O)NCCc2nnc3ccc(SCC(=O)Nc4ccccc4F)nn23)cc1,-12.7%
6,CN1CCN(C2=C(Cl)C(=O)N(c3ccc(Cl)c(Cl)c3)C2=O)CC1,14.1%
7,CCCCCCn1cc(C(=O)OCC)c(=O)c2cc(F)c(F)cc21,-52.6%
8,CCCc1cc(=O)[nH]c(SCC(=O)N2CCN(c3ccc(F)cc3)CC2)n1,-15.2%
9,Cc1cccc(C(=O)NC(C)c2ccc(-n3ccnc3)cc2)c1C (stereo not shown),-42.2%
10,CCN(CC)S(=O)(=O)c1ccc(N2CCN(CCOc3ccc(OC)cc3)CC2)nc1,-46.8%
11,O=[N+]([O-])c1cc([N+](=O)[O-])c(N2CCCCCC2)cc1NCCO,-13.4%
12,CC1CCN(S(=O)(=O)c2ccc3c(c2)N(CC(=O)NCCCN2CCCCC2C)C(=O)CS3)CC1 (stereo not shown),0.668%
13,O=C(c1ccc(OC2CCN(Cc3ccccc3OC(F)F)CC2)cc1)N1CCCC1,-3.42%
14,Cc1ccc(S(=O)(=O)N2CCCCC2)cc1NC(=O)CSc1ccc2c(c1)OCCO2,-9.32%
15,Cl.Fc1cccc(Nc2c3c(nc4ccccc24)CCC3)c1,-68.2%
16,CCOC(=O)N1CCC(=NNC(=O)c2ccc(O)cc2)CC1,4.27%
17,c1ccc(Cn2c(NCc3ccccn3)nc3ccccc32)cc1,-39%
18,Cc1cccc(NC(=O)c2ccc(S(=O)(=O)N3CCCCCC3)cc2)n1,-4.07%
19,O=C(NC(=S)Nc1nc(-c2ccc([N+](=O)[O-])cc2)cs1)c1ccco1,16.5%
20,CCOC(=O)C1CCN(C(C)C(=O)c2c(C)[nH]c3cc(C)ccc23)CC1 (stereo not shown),-76.7%

row,Structure (SMILES),"hERG current change (%, negative = inhibition) at 10uM"
1,CCCCOc1ccccc1P(=O)(O)CP(=O)(c1ccccc1)c1ccccc1,-3.64%
2,CCOC(=O)C1CCCN(C2CC(=O)N(c3ccc(C(C)C)cc3)C2=O)C1 (stereo not shown),-10%
3,Cc1ncc([N+](=O)[O-])n1CC(=O)NCc1ccccc1,16%
4,CCOC(=O)N1CCN(C(=O)c2ccc3c(c2)sc2nc(-c4ccccc4)cn23)CC1,-49.3%
5,COc1ccc2nc(NC(=O)CSc3nnc(C)n3N)sc2c1,0.177%
6,O=C(COc1ccccc1)Nc1ccccc1N1CCCCC1,2.27%
7,Cc1cccnc1NC(=S)NCc1ccco1,-2.97%
8,CCNC(=O)CN(c1ccc(C)cc1)S(=O)(=O)c1ccccc1,7.75%
9,Cc1ccccc1Nc1c([N+](=O)[O-])ccc2c1=NC1(CCCCC1)N=2,-16.6%
10,Cc1nc(N2CCN(c3ccccn3)CC2)c2c(C)c(C(=O)Nc3ccc(F)cc3)sc2n1,-76.4%
11,O=C(Nc1ccc(Cl)c(C(F)(F)F)c1)N1CCCC(O)C1 (stereo not shown),10.9%
12,COc1ccc(CCNC(=O)c2ccccc2OCc2c(C)noc2C)cc1,-26.4%
13,CN1CCC(=O)N([C@H](CSc2ccccc2)c2ccccc2)CC1,-64.9%
14,CCN(CC)S(=O)(=O)c1ccc(NC(=O)CO/N=C(\N)c2ccccc2)cc1,-16.6%
15,CC1=CC(=C2C(=O)NC(=S)NC2=O)C=C(C(F)(F)F)N1CCc1ccccc1,12.9%
16,CCCN1CCC(NC23CC4CC(CC(C4)C2)C3)CC1,22.1%
17,COc1ccc(/C(C)=N/NC(=O)c2nnn(-c3nonc3N)c2-c2ccccc2)cc1,19.8%
18,COc1ccc2c(c1)[nH]c1c(=O)n(CCN3CCCC3)cnc12,-46.3%
19,O=C(NC1CCCC1)C1CC(=O)N(CCc2ccccc2)C1 (stereo not shown),9.66%
20,COc1ccccc1CNC(=O)CN1C(=O)c2ccccc2S1(=O)=O,12.7%

row,Structure (SMILES),"hERG current change (%, negative = inhibition) at 10uM"
1,COc1cc(CNCc2cccs2)ccc1OCc1ccccc1.Cl,-31.8%
2,Cc1nn(-c2ccccc2)c2c1C(c1ccc(F)cc1F)C(C#N)=C(N)O2 (stereo not shown),-9.42%
3,COc1cc(CC(=O)OCC(=O)c2ccc3c(c2)OCCO3)cc(OC)c1OC,-58.6%
4,Cc1ccc(S(=O)(=O)NNC(=O)C(=O)NNS(=O)(=O)c2ccc(C)cc2)cc1,-1.99%
5,N#CC1CCCc2c1[nH]c1ccc([N+](=O)[O-])cc21 (stereo not shown),12.5%
6,O=C(CCCN1C(=O)c2ccccc2C1=O)NCCCn1ccnc1,13.4%
7,O=C(Nc1ccc(S(=O)(=O)N2CCCCC2)cc1)c1ccco1,-10.7%
8,Cc1nc(SCC(N)=O)[nH]c(=O)c1Cc1ccc(OC(C)C)cc1,3.98%
9,COC(=O)c1cc(-c2ccccc2)sc1NC(=O)CN1C(=O)c2ccccc2C1=O,15.9%
10,COC(=O)c1cc(-c2c(-c3cc(OC)c(OC)c(OC)c3)noc2C)cc([N+](=O)[O-])c1,-67.8%
11,O=C(COc1ccc(Br)cc1)N(Cc1cccs1)C1CCS(=O)(=O)C1 (stereo not shown),-51.7%
12,CCCCc1nc(C(N)=O)c2[nH]c(=O)n(-c3ccc(OC)cc3OC)c2n1,1.88%
13,CCN(CC)CCN(Cc1cc2ccc(C)cc2[nH]c1=O)C(=O)Nc1ccc(Cl)cc1,-77.6%
14,Cn1cc(S(=O)(=O)N2CCCC2)cc1C(=O)NCCc1ccccc1,-2.66%
15,O=C(C1=C[C@H](C2CC2)C[C@H](OCc2ccc(CO)cc2)O1)N1CCN(Cc2ccc3c(c2)OCO3)CC1,-57.8%
16,Cc1cccc(C)c1Nc1nnc(SCC(=O)NC2CCS(=O)(=O)C2)s1 (stereo not shown),1.96%
17,CCC(=O)OCCn1c(Br)nc2c1c(=O)[nH]c(=O)n2C,-0.796%
18,CCCNC(=O)c1cccc(COCC(F)(F)F)c1,-2.57%
